This note sets out measurements from PubChem BioAssay (NCI).

Among the test systems are SK-MEL-2 melanoma; EKVX NSCLC; SN12C renal; UO-31 renal; TK-10 renal; ACHN renal; CAKI-1 renal; A498 renal; CCRF-CEM leukemia; MOLT-4 leukemia; SR leukemia; OVCAR-8 ovarian; OVCAR-5 ovarian; OVCAR-4 ovarian; SK-OV-3 ovarian; IGROV1 ovarian; OVCAR-3 ovarian; HS 578T breast; NCI/ADR-RES ovarian.
What all share (assay): NCI-60 one-dose screen, 48 h (100 = growth as untreated, 0 = no growth, -100 = all killed)
Common to all, as to details: 10 µM unless noted

About 83,000 compounds went through this panel and 20% of them were active in at least one assay; those are over-represented in the sample as a whole.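 Treatment: one concentration, 48 hours, 96-well format. Scoring: percent growth, with anything below 10 considered active.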 A number with no mark means an inactive call. Calls of active or inactive are those of the source.

As to `COc1ccc(/C=C2\Oc3cc(OCCN4CCC(Cc5ccccc5)CC4)ccc3C2=O)cc1OC`, the growth in the experiment with SK-MEL-2 melanoma is 104%; in the experiment with EKVX NSCLC it was 70.4%; in the experiment with SN12C renal it was 65.6%; in the experiment with UO-31 renal, 51.9%; in the experiment with TK-10 renal, 95.3%; with ACHN renal, 96.8%. Further, the growth in the experiment on CAKI-1 renal is 74.2%; in the experiment on A498 renal, 69.7%; in the experiment with CCRF-CEM leukemia, 55.9%; in the experiment with MOLT-4 leukemia it was 46.7%; with SR leukemia, -1.05% (active); with OVCAR-8 ovarian it was 39.1%. Also, the growth in the experiment with OVCAR-5 ovarian is 93.4%; with OVCAR-4 ovarian, 79.3%; in the experiment on SK-OV-3 ovarian, 87.8%; in the experiment with IGROV1 ovarian, 82.1%; with OVCAR-3 ovarian it was 87%; in the experiment with HS 578T breast it was 74.6%. The growth in the experiment on NCI/ADR-RES ovarian is 70.9%.
Take `CCOc1cccc(NC2=C(Br)C(=O)C(C)=C(C)C2=O)c1`: the growth in the experiment with SK-MEL-2 melanoma is 95.5%; with EKVX NSCLC, 92.4%; in the experiment with SN12C renal, 85%; in the experiment with UO-31 renal it was 71.7%; in the experiment with TK-10 renal it was 155%; in the experiment on ACHN renal it was 85.8%. Besides, the growth in the experiment with CAKI-1 renal is 96%; in the experiment on A498 renal, 109%; with CCRF-CEM leukemia, 3.35% (active); with MOLT-4 leukemia, 2.57% (active); with SR leukemia, 74.7%; in the experiment with OVCAR-8 ovarian it was 91.5%. For the same molecule, the growth was 95.7% in the experiment on OVCAR-5 ovarian; 56.7% in the experiment with OVCAR-4 ovarian; 88% with SK-OV-3 ovarian; 58.6% in the experiment on IGROV1 ovarian; 87.6% in the experiment with OVCAR-3 ovarian; 91.2% in the experiment on HS 578T breast. For the same molecule, in the experiment with NCI/ADR-RES ovarian, the growth is 96.5%.
Turning to `CCCCCCCCCCCCCCCCCCOc1ccc(CC(=O)OCC[N+]2(C)CCCCC2)cc1`, the growth with SK-MEL-2 melanoma is 104%; in the experiment with EKVX NSCLC, 97.9%; in the experiment on SN12C renal it was 89.1%; with UO-31 renal, 94.1%; with TK-10 renal, 99.1%; with ACHN renal it was 97.5%. Besides, the growth is 100% in the experiment with CAKI-1 renal; 100% in the experiment on A498 renal; 89.8% with CCRF-CEM leukemia; 98.6% with MOLT-4 leukemia; 102% in the experiment on SR leukemia; 96.9% in the experiment with OVCAR-8 ovarian. Moreover, the growth was 100% in the experiment on OVCAR-5 ovarian; 86.8% with OVCAR-4 ovarian; 104% in the experiment with SK-OV-3 ovarian; 92.6% in the experiment on IGROV1 ovarian; 101% in the experiment with OVCAR-3 ovarian; 108% with HS 578T breast. Besides, the growth with NCI/ADR-RES ovarian was 104%.
With `O=C1c2cccc3cccc(c23)C(=O)N1Nc1nc(NC2CCCCC2)nc(N2CCOCC2)n1`, the growth with SK-MEL-2 melanoma is 109%; in the experiment with EKVX NSCLC it was 90%; in the experiment with SN12C renal, 93.9%; in the experiment with UO-31 renal, 69.1%; with TK-10 renal it was 129%; in the experiment on ACHN renal, 89.7%. In addition, the growth in the experiment with CAKI-1 renal was 76.5%; in the experiment with A498 renal it was 127%; in the experiment on CCRF-CEM leukemia, 90.1%; in the experiment on MOLT-4 leukemia, 90%; in the experiment with SR leukemia, 91%; in the experiment with OVCAR-8 ovarian, 99%. For the same molecule, the growth with OVCAR-5 ovarian was 95.6%; with OVCAR-4 ovarian, 106%; with SK-OV-3 ovarian, 95.7%; with IGROV1 ovarian, 90.3%; with OVCAR-3 ovarian it was 103%; in the experiment on HS 578T breast, 99.4%. In addition, in the experiment on NCI/ADR-RES ovarian, the growth is 99.8%.
`CNC(=O)c1cc(-n2ccc3cc(NC(=O)c4ccc(N5CCOCC5)c(C(F)(F)F)c4)ccc32)ccn1`: the growth in the experiment on SK-MEL-2 melanoma was 91.1%; with EKVX NSCLC it was 83.9%; in the experiment on SN12C renal, 64.3%; in the experiment with UO-31 renal, 50.2%; in the experiment on TK-10 renal it was 86.8%; with ACHN renal, 61.5%. Further, the growth is 63.6% in the experiment on CAKI-1 renal; 25.9% with A498 renal; 30.1% in the experiment with CCRF-CEM leukemia; 34.6% in the experiment on MOLT-4 leukemia; 24.8% in the experiment with SR leukemia; 27.7% in the experiment on OVCAR-8 ovarian. The growth in the experiment with OVCAR-5 ovarian was 79.1%; in the experiment with OVCAR-4 ovarian, 64.4%; in the experiment on SK-OV-3 ovarian, 91.2%; with IGROV1 ovarian, 77.7%; in the experiment on OVCAR-3 ovarian, 63.9%; in the experiment with HS 578T breast, 47.1%. Further, in the experiment on NCI/ADR-RES ovarian, the growth is 45.7%.
For the molecule `O=c1c2cccc(F)c2sc2c(NCCCNCCO)nc3ccccc3c12`, the growth in the experiment with SK-MEL-2 melanoma was 89.8%; with EKVX NSCLC, 55.4%; in the experiment with SN12C renal it was 43.5%; in the experiment with UO-31 renal, 19%; in the experiment with TK-10 renal, 48.6%; with ACHN renal, 15.3%. Further, the growth was 3.45% (active) in the experiment on CAKI-1 renal; 40.9% in the experiment with A498 renal; 22.7% with CCRF-CEM leukemia; -6.18% (active) in the experiment on MOLT-4 leukemia; -16.6% (active) with SR leukemia; 32% in the experiment with OVCAR-8 ovarian. Also, the growth in the experiment with OVCAR-5 ovarian was 61.8%; with OVCAR-4 ovarian, 34.9%; with SK-OV-3 ovarian it was 56.2%; with IGROV1 ovarian, 24.2%; with OVCAR-3 ovarian, 30.1%; with HS 578T breast, 37.8%. In addition, the growth in the experiment with NCI/ADR-RES ovarian was 31.5%.
For the molecule `Oc1c(I)cc(I)cc1CNCCCN(Cc1ccccn1)Cc1ccccn1`, the growth was -30.9% (active) with SK-MEL-2 melanoma; -85.6% (active) in the experiment with EKVX NSCLC; -50.1% (active) with SN12C renal; -100% (active) in the experiment with UO-31 renal; -78.5% (active) with TK-10 renal; -100% (active) in the experiment on ACHN renal. In addition, the growth is -96.1% (active) in the experiment on CAKI-1 renal; -98.4% (active) in the experiment with A498 renal; 3.65% (active) with CCRF-CEM leukemia; -10.5% (active) with MOLT-4 leukemia; 4.38% (active) in the experiment on SR leukemia; -11.2% (active) in the experiment on OVCAR-8 ovarian. The growth was -44.9% (active) with OVCAR-5 ovarian; -94.3% (active) in the experiment on OVCAR-4 ovarian; -73% (active) with SK-OV-3 ovarian; -79.5% (active) in the experiment on IGROV1 ovarian; -69.9% (active) in the experiment with OVCAR-3 ovarian; -21.7% (active) in the experiment with HS 578T breast. In addition, in the experiment on NCI/ADR-RES ovarian, the growth was -17.1% (active).
Consider `CC(C)OC(=O)Nc1ccc(-c2nc(-c3cccc(OCCN4CCOCC4)c3)c(-c3ccnc(Br)c3)[nH]2)cc1`, for which the growth in the experiment with SK-MEL-2 melanoma is 32.5%; with EKVX NSCLC, 50.3%; in the experiment on SN12C renal, 57.6%; in the experiment with UO-31 renal, -15.9% (active); in the experiment on TK-10 renal, 68.1%; in the experiment with ACHN renal, 28.4%. Further, the growth with CAKI-1 renal was 35.5%; in the experiment on A498 renal it was -9.64% (active); in the experiment with CCRF-CEM leukemia it was 16.8%; with MOLT-4 leukemia it was 0.706% (active); in the experiment with SR leukemia, -14.6% (active); with OVCAR-8 ovarian it was 38.9%. Further, the growth with OVCAR-5 ovarian was 55.6%; in the experiment on OVCAR-4 ovarian, 54%; in the experiment with SK-OV-3 ovarian, 12.2%; with IGROV1 ovarian, 45.7%; in the experiment with OVCAR-3 ovarian, 45.1%; in the experiment on HS 578T breast, -33% (active). Further, the growth in the experiment with NCI/ADR-RES ovarian was 57.1%.
